Laboratory results taken from PubChem BioAssay AID651635 (National Center for Advancing Translational Sciences (NCATS), 2012).
In all, about 400,000 compounds went through this assay and about 1,900 (0.47%) were called active. Not shown: some 14% with an inconclusive outcome. This is one part of a sample in which actives are shown more often than they occur. Values without a mark were called inactive. The call rests on the fitted dose curve; in most records, active means well fitted cell-killing curve with a large enough effect; inconclusive means small, poorly fitted or top-dose-only effect, or effect the other way; inactive means no such curve, though single readings can be large or run the other way.

Assay: Viability Counterscreen for Primary qHTS for Inhibitors of ATXN expression; further: nearly all actives have a fitted effect of over 40% in size
Settings: S2 cells (HEK-293 line with an ATXN2-luciferase reporter) viability, CellTiter-Fluor protease fluorescence, 24 h; series mostly up to 56.7 µM; activity change, negative = cytotoxicity: at the top concentration
Potency means the concentration at half of the fitted maximal effect.

With `COc1ccc(-c2nc3nc(C)cc(C)n3c2Nc2c(C)cccc2C)cc1` the Potency was 28.2 µM (active).
For `COc1ccc2c(c1OC)C(=O)OC2Nc1nc(-c2ccccc2)cs1` (centres undefined), the Potency was 20 µM (active).
For `Cc1ccc(-c2csc(NC3OC(=O)c4ccccc43)n2)cc1` (centres undefined), the Potency was 25.1 µM (active).
With `O=[N+]([O-])c1c(NCCO)cc(Sc2nc3ccccc3s2)c2nonc12` the Potency was 20 µM (active).
For `CCCCN1CC(c2nc3ccccc3n2CCCCOc2ccc(C)cc2C)CC1=O` (centres undefined), the Potency was 25.1 µM (active).
In the case of `CCCCc1c(-c2ccc(Br)cc2)ncn1CCc1ccccc1OC`, the Potency is reported as 15.8 µM (active).
For `CCCCCc1c(Cc2ccccc2)ncn1CCc1ccccc1OC`, the Potency was 22.4 µM (active).
With `Cc1nnc(N2CCC(C(=O)Nc3ccc(F)cc3)CC2)c2nn(-c3ccc(Cl)cc3)c(C)c12` the Potency was 20 µM (active).
With `CCOC(=O)C1=C(c2ccc(OC)cc2)C(=O)c2ccccc2C1=O` the Potency was 6.31 µM (active).
For `COc1ccccc1OCCNCC(O)COc1cccc2[nH]c3ccccc3c12` (centres undefined), the Potency was 28.2 µM (active).
For `CNC[C@H](CC1CCCCC1)NC[C@H](NCCC1CCCC1)[C@H](C)O`, the Potency was 17.8 µM (active).
In the case of `O=C(/C=C/Sc1ncn[nH]1)c1ccc(Cl)cc1`, the Potency is reported as 25.1 µM (active).
For `O=c1[nH]nc(SCCS(=O)(=O)c2ccc(F)cc2)n1-c1ccccc1C(F)(F)F`, the Potency was 11.2 µM (active).
With `Oc1ccc(Br)cc1/C=N/Nc1ccccn1` the Potency was 0.251 µM (active).
In the case of `COc1ccc(CS(=O)/C(Cl)=C(/Cl)C(=O)Nc2ccc(OC)nc2)cc1` (centres undefined), the Potency is reported as 1.89 µM (active).
With `Cc1nnc(C(=O)NC(C)(C)c2nc(C(=O)NCc3ccc(F)cc3)c(O)c(=O)n2C)o1` the Potency was “inactive”.
For `COc1cc(NC(=O)c2[nH]cnc2C(N)=O)cc(C(=O)Nc2cccc(C(F)(F)F)c2)c1`, the Potency was 10 µM (active).
With `O=C(CCl)Nc1ccc(Sc2ccc(NC(=O)CCl)cc2)cc1` the Potency was 11.2 µM (active).
In the case of `CCc1ccc2c(c1)NC(=O)C2(C)Cc1ccc(OC(F)(F)F)cc1` (centres undefined), the Potency is reported as 20 µM (active).
With `CC1(Cc2cccc(C#N)c2)C(=O)Nc2ccc(-c3cccc(C(F)(F)F)c3)cc21` (centres undefined) the Potency was 25.1 µM (active).

Point of comparison: `O=c1cc(O)c(-c2cccc(C(F)(F)F)c2)c(Cl)[nH]1`, “activity change, negative = cytotoxicity” value -19.8%. Against it:
- COc1cccc(CSc2nc3nc(C)cc(C)n3n2)c1 — higher, 2.32%
- COc1ccc(-c2cc(C)nc3nc(N)nn23)cc1 — higher, 0.852%
- COc1cncc(-c2cnc3sc(NCCc4ccccn4)nn23)c1 — higher, 2.53%
- COc1cc(/C=C/C(N)=O)cc(OC)c1OC — higher, -12.2%
- CC1CCCN(CC(=O)Nc2cc(Cl)ccc2Oc2ccccc2)C1 (centres undefined) — higher, 16.2%
- CC(C)(c1ccccc1)c1ccc(OCCN2CCCC2)cc1 — higher, 1.01%
- COCC1CCCN(Cc2ccc3c(c2)CN(C(=O)c2ccnn2C)CCO3)C1 (centres undefined) — higher, 2.16%
- CCCNC(=O)c1cc(C2CCCN(C(=O)c3ccc4c(c3)CCO4)C2)on1 (centres undefined) — lower, -32.5%
- COc1ccc2c(c1)CCc1cnc(-n3ncc(C(=O)NCCN4CCOCC4)c3C)nc1-2 — higher, -7.73%
- Cc1cnc(C(=O)N2CCOc3ccc(CN4CCCC(C(=O)c5cccnc5)C4)cc3C2)[nH]1 (centres undefined) — lower, -20.4%
- CC(=O)Nc1cc(C(=O)N2CCc3c(Cl)cccc3C2)cc2ncn(CCc3ccccn3)c12 — higher, -11.4%
- Cc1ccc(-c2csc(-c3c[nH]c4ccccc34)n2)cc1 — higher, -12.2%
- C/C(CC1CC(C)(C)OC1=O)=N/Nc1nc(-c2ccccc2)cs1 (centres undefined) — lower, -37.1%
- COc1ccc(-c2csc(Nc3cccc(C)n3)n2)cc1OC — lower, -29.7%
- CCc1ccccc1NC(=O)[C@@H]1CCC(=O)N1C1OC(=O)c2c1ccc(OC)c2OC (some centres undefined) — higher, -5.58%
- Cc1c(C(=O)NCC2CCCN(C)C2)cnn1-c1nccc(-c2ccco2)n1 (centres undefined) — higher, -11.9%
- Cc1ccc(NS(=O)(=O)c2cc3c(cc2Br)NC(=O)CO3)cc1C — lower, -26.2%
- N#Cc1ccc(-c2nc3c(Cl)cc(C(F)(F)F)cn3c2Cc2ccccc2C(F)(F)F)cc1 — higher, -15.8%
- C[C@@H]1CN(Cc2ccc3c(c2)CN(Cc2ccc(Oc4ncccn4)cc2)CCO3)C[C@H](C)O1 — higher, -1.79%
- CC(C)c1ccc(S(=O)(=O)Nc2ccc(O)c(Sc3nc4ccccc4s3)c2)cc1 — lower, -34%
- CC(C)(C)c1ccc(S(=O)(=O)Nc2ccc(O)c(Sc3nc4ccccc4s3)c2)cc1 — lower, -34.1%
- C=C1C(=CC=C2CCC[C@]3(C)[C@@H]([C@H](C)C=C[C@H](C)C(C)C)CC[C@@H]23)C[C@@H](O)C[C@@H]1O — higher, 13.1%
- COc1ccc(C)cc1N1C(=O)[C@@H]2C[C@H]1CN2Cc1cccc(OC)c1O — higher, -13.5%
- COc1ccc(NC(=O)C2Cc3c(-c4ccc(Cl)cc4)ccnc3O2)cc1 (centres undefined) — lower, -34.9%
- CCc1ccccc1N1CC(c2nc3ccccc3n2CCCCOc2ccccc2)CC1=O (centres undefined) — higher, -17.9%
- CCOc1ccc(N2CC(c3nc4ccccc4n3CCOc3ccc(OC)cc3)CC2=O)cc1 (centres undefined) — lower, -34.3%
- COc1ccccc1Cc1c(-c2ccc(Cl)cc2)nc2ccc(Cl)cn12 — higher, -9.29%
- Cn1c(=O)c2c(ncn2CCc2ccccc2)n(C)c1=O — higher, -14.3%
- CCOc1ccc(-c2n[nH]c3c2C(c2ccccc2OC)N(c2ccc(Br)cc2)C3=O)cc1 (centres undefined) — lower, -27.2%
- COc1ccccc1CCNS(=O)(=O)c1cn(C)nc1C — higher, -9.41%
- CCCc1c2oc(C(=O)O)cc(=O)c2cc2c(=O)cc(C(=O)O)n(CC)c12 — higher, -0.84%
- O=C1CCN(Cc2ccc(-c3ccccc3)cc2)CCN1Cc1ccccn1 — higher, -0.49%
- Cc1ncc2c(c1CNS(=O)(=O)N(C)C)CCN(C(=O)c1ccccc1F)C2 — higher, -9.75%
- CS(=O)(=O)NC(=O)CCC/C=C\C[C@H]1C(=O)C[C@@H](O)[C@@H]1/C=C/[C@H](O)COc1ccccc1 — higher, -8.77%
- Cc1ccc(-c2ccnc(-n3ncc(C(=O)N(C)Cc4cccc5ncccc45)c3C3CC3)n2)o1 — higher, -9.53%
- COc1cccc(NC(=O)C2CCN(c3cc(C)nc4c(-c5ccc(Cl)cc5)c(C)nn34)CC2)c1 — higher, -19.3%
- COc1ccc(-n2nc3c(N4CCC(C(=O)NCc5ccccc5)CC4)nnc(C)c3c2C)cc1 — higher, -17.5%
- COC(=O)c1cc(OC)ccc1-c1ccc(OC)cc1 — higher, 7.37%
- CCOC(=O)N1CCN(S(=O)(=O)c2ccc(OC)cc2)CC1 — higher, -16.8%
- COC(=O)[C@@H]1C[C@H](NC(=O)c2ccccc2C(F)(F)F)CN1Cc1cccc(O)c1 — higher, -18.1%
- CC(C)(C)C1CCc2c(sc(NC(=O)c3ccccc3F)c2C(=O)N2CCCCC2)C1 (centres undefined) — higher, -15.6%
- CC(O)CNCCOc1cccc(Oc2ccccc2)c1 (centres undefined) — lower, -31%
- COc1cccc2[nH]c(C(=O)NCCc3ccccc3)cc12 — lower, -21.9%
- COc1ccc(NC(=O)C2Cc3c(-c4ccc5c(c4)OCO5)ccnc3O2)cn1 (centres undefined) — higher, -16.8%
- Cc1ccc2cccc(NC(=O)c3cccc4ccccc34)c2n1 — lower, -34.8%
- COc1cc(=O)n2c(c1C(=O)NCc1ccco1)CCN(Cc1ccccc1)CC2 — higher, -5.97%
- Cc1cccc(C)c1NC(=O)c1ccc(N)cc1 — higher, 0.704%
- Cc1cc(C(=O)NCC2Cc3cccc(-c4cncnc4)c3O2)c(C)o1 (centres undefined) — higher, -10.9%
- O=C(NCC(c1ccc2c(c1)OCO2)N1CCN(c2ccccc2)CC1)C(=O)Nc1ccccc1F (centres undefined) — higher, 1.03%
- O=S(O)CNc1ccc(S(=O)(=O)c2ccc(NCS(=O)O)cc2)cc1 — higher, -5.35%
- O=C(CSc1ncn[nH]1)NCc1ccc2c(c1)OCO2 — higher, -17%
- O=C(CSc1ncn[nH]1)Nc1ccc(Br)cc1Br — higher, -18.1%
- CC(C)Oc1ccc(CN2CCC2(C)C(=O)NCc2ccc(C(F)(F)F)cc2)cc1 (centres undefined) — lower, -28.4%
- COc1cc(Cn2c3ccc(NC(=O)CC(C)c4ccccc4)cc3c(=O)n2C)ccc1F (centres undefined) — lower, -29.6%
- Cc1cccc(Cc2c(C)nc3nc(SCc4ccccc4Cl)nn3c2C)c1 — lower, -21.8%
- COc1ccc(CN(C)CCn2cc(C(=O)N3CCSCC3)nn2)cc1C — higher, -7.73%
- O=C(CSc1n[nH]c(=O)n1-c1ccccc1)Nc1ccccc1C(F)(F)F — lower, -31.4%
- O=S(=O)(c1ccc(F)cc1)N1CCN(Cc2ccccc2C(F)(F)F)CC1 — lower, -24.4%
- COc1ccc(-c2csc(C(O)c3cccc(Cl)c3)n2)cn1 (centres undefined) — higher, -0.881%
- COc1cc(=O)n2c(c1C(=O)NC(C)c1ccco1)CCN(Cc1cc(C)cc(C)c1)CC2 (centres undefined) — higher, -1.1%
- O=C(CCc1ccc(O)cc1)NN=Cc1cc(Br)ccc1O — higher, -7.67%
- Cc1c(C(=O)Nc2ccccn2)oc2ccc(Br)cc12 — lower, -31.1%
- CN[C@H]1C[C@H]2c3cc(Oc4ccccc4C)ccc3CCN2C(=O)[C@H]1[C@H](C)O — lower, -34.6%
- COc1ccccc1-c1ccc(C(=O)N(C)C(C)c2ccon2)c(N2CCN(c3ccccc3F)CC2)n1 (centres undefined) — higher, -15.6%
- COc1ccc(NC(=O)C(=O)NCc2ccco2)cc1 — higher, -3.97%
- COc1ccc(C(O)c2nc(-c3ccc(OC)nc3)cs2)cc1 (centres undefined) — lower, -24.5%
- Cc1cc(Nc2cccc(C(F)(F)F)c2)nc2ccc(NC(=O)c3ccc(=O)[nH]c3)cc12 — higher, 1.61%
- COc1cc(OC)cc(C(=O)Nc2ccc3nc(Nc4cccc(C(F)(F)F)c4)cc(C)c3c2)c1 — higher, 8.18%
- CN(C)C(=O)[C@@H]1C[C@@H](Sc2nc3ccccc3[nH]2)CN1Cc1ccc(Cl)cc1 — higher, -16.4%
- CCC(=O)Nc1ccc(Nc2nc(Cl)nc(Nc3ccc(NC(=O)CC)cc3)n2)cc1 — higher, 11.2%
- CC(C)(CCl)C(=O)Nc1ccc(Sc2ccc(F)cc2)cc1 — lower, -39%
- COC(=O)c1ccccc1-c1cc(C)cc2c1OC(CNC(=O)C1CCOC1)C2 (centres undefined) — higher, -11.1%
- CNc1cncc(-c2ccc(NS(C)(=O)=O)cc2)n1 — higher, 29.4%
- COC(=O)Cc1ccc(OCC(=O)Nc2ccc(OC(F)(F)F)cc2)cc1 — lower, -27.9%
- CCC1CN(CCNC(=O)c2cccnc2C)Cc2cc(OC)ccc2O1 (centres undefined) — higher, -4.97%
- COc1ccc(CN2CCC3(CCC(CNC(=O)c4ccco4)O3)CC2)cc1OC (centres undefined) — higher, -18.1%
- CCCCOC(=O)/C(C#N)=C/c1ccc(-c2cccc(C(F)(F)F)c2)o1 — higher, -14.9%
- COCCCN1CCC(NC(=O)c2cc(Cl)c(N)c3c2OCC3)CC1 — higher, -17.6%
